Data published in PubChem BioAssay AID1159580 (chemical genetic matrix, 2015).
In all, about 5,500 compounds went through this assay and about 2,000 (36%) were called active. About 18% were inconclusive and are not listed. Cut-off read from the data, not from the text of the source: active = normalized growth mostly below about 0.91 (no sharp cut-off); inconclusive = no clear call, values can overlap the other calls; inactive = mostly above about 0.92. The list shows a part of the results.

Experiment: chemical genetic growth profiling, strain panel (AID 1159580);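 note: tested at 20 µM; growth read once vehicle control cultures reached saturation at 30 °C; 1 = growth at the plate median or of vehicle wells; lower values mean less growth of the strain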
Details: growth OD

Measured: normalized growth

Cc1cccc(C)c1NC(=O)C1CCCCN1C (configuration not stated)
inactive: S. cerevisiae deletion strains, locus YJR075W, strain HOC1, hits give low values 1 | S. cerevisiae deletion strains, locus YKL009W, strain mrt4, hits give low values 1.04 | S. cerevisiae deletion strains, locus YKL068W, hits give low values 0.999 | S. cerevisiae deletion strains, locus YKL085W, strain MDH1 (second series), hits give low values 1 | S. cerevisiae deletion strains, locus YKL085W, strain MDH1, hits give low values 1 | S. cerevisiae deletion strains, locus YKL160W, strain elf1, hits give low values 0.994 | S. cerevisiae deletion strains, locus YKL190W, strain CNB1, hits give low values 0.982 | S. cerevisiae deletion strains, locus YKR001C, strain vps1, hits give low values 1.01 | S. cerevisiae deletion strains, locus YKR026C, strain gcn3, hits give low values 0.979 | S. cerevisiae deletion strains, locus YKR091W, strain srl3, hits give low values 0.994 | S. cerevisiae deletion strains, locus YLL001W, strain dnm1, hits give low values 0.99 | S. cerevisiae deletion strains, locus YLL026W, hits give low values 0.991 | S. cerevisiae deletion strains, locus YLL041C, strain sdh2, hits give low values 1 | S. cerevisiae deletion strains, locus YLR027C, strain aat2, hits give low values 0.992 | S. cerevisiae deletion strains, locus YLR039C, strain RIC1, hits give low values 1.01 | S. cerevisiae deletion strains, locus YLR058C, strain SHM2, hits give low values 1 | S. cerevisiae deletion strains, locus YLR102C, strain apc9, hits give low values 1.02 | S. cerevisiae deletion strains, locus YLR113W, strain HOG1, hits give low values 1.01 | S. cerevisiae deletion strains, locus YLR221C, strain rsa3, hits give low values 0.996 | S. cerevisiae deletion strains, locus YLR258W, strain gsy2, hits give low values 0.991 | S. cerevisiae deletion strains, locus YLR262C, strain YPT6 (second series), hits give low values 0.986 | S. cerevisiae deletion strains, locus YLR262C, strain YPT6, hits give low values 0.996 | S. cerevisiae deletion strains, locus YLR268W, strain sec22, hits give low values 1.02 | S. cerevisiae deletion strains, locus YLR320W, strain mms22, hits give low values 0.976 | S. cerevisiae deletion strains, locus YLR330W, strain CHS5, hits give low values 1.01 | S. cerevisiae deletion strains, locus YLR342W, strain FKS1 (second series), hits give low values 1.03 | S. cerevisiae deletion strains, locus YLR342W, strain FKS1, hits give low values 0.992 | S. cerevisiae deletion strains, locus YLR357W, strain rsc2, hits give low values 0.972 | S. cerevisiae deletion strains, locus YLR370C, strain arc18, hits give low values 0.978 | S. cerevisiae deletion strains, locus YLR371W, strain rom2, hits give low values 1.02 | S. cerevisiae deletion strains, locus YLR384C, strain iki3, hits give low values 0.985 | S. cerevisiae deletion strains, locus YLR418C, strain cdc73, hits give low values 1.03 | S. cerevisiae deletion strains, locus YML016C, strain PPZ1, hits give low values 1 | S. cerevisiae deletion strains, locus YML032C, strain rad52, hits give low values 0.998 | S. cerevisiae deletion strains, locus YML120C, strain ndi1, hits give low values 0.987 | S. cerevisiae deletion strains, locus YML124C, strain tub3, hits give low values 1.02 | S. cerevisiae deletion strains, locus YMR058W, strain fet3, hits give low values 0.988 | S. cerevisiae deletion strains, locus YMR078C, strain ctf18, hits give low values 1.01 | S. cerevisiae deletion strains, locus YMR125W, strain sto1, hits give low values 0.98 | S. cerevisiae deletion strains, locus YMR129W, hits give low values 0.995 | S. cerevisiae deletion strains, locus YMR205C, strain PFK2, hits give low values 0.976 | S. cerevisiae deletion strains, locus YMR223W, strain ubp8, hits give low values 0.998 | S. cerevisiae deletion strains, locus YMR231W, strain pep5, hits give low values 0.985 | S. cerevisiae deletion strains, locus YMR263W, strain SAP30, hits give low values 0.997 | S. cerevisiae deletion strains, locus YMR307W, strain GAS1, hits give low values 0.985 | S. cerevisiae deletion strains, locus YNL067W, strain RPL9B, hits give low values 0.996 | S. cerevisiae deletion strains, locus YNL071W, strain lat1, hits give low values 0.989 | S. cerevisiae deletion strains, locus YNL128W, strain TEP1, hits give low values 1.01 | S. cerevisiae deletion strains, locus YNL153C, strain GIM3, hits give low values 1.01 | S. cerevisiae deletion strains, locus YNL183C, strain NPR1, hits give low values 0.963 | S. cerevisiae deletion strains, locus YNL209W, strain ssb2, hits give low values 0.987 | S. cerevisiae deletion strains, locus YNL233W, strain BNI4, hits give low values 1.01 | S. cerevisiae deletion strains, locus YNL248C, strain rpa49, hits give low values 0.976 | S. cerevisiae deletion strains, locus YNL250W, strain rad50, hits give low values 0.999 | S. cerevisiae deletion strains, locus YNL271C, strain bni1, hits give low values 1.01 | S. cerevisiae deletion strains, locus YNL298W, strain CLA4, hits give low values 1.01 | S. cerevisiae deletion strains, locus YNL307C, strain MCK1, hits give low values 1.02 | S. cerevisiae deletion strains, locus YNL322C, strain KRE1 (second series), hits give low values 0.966 | S. cerevisiae deletion strains, locus YNL322C, strain KRE1, hits give low values 1.01 | S. cerevisiae deletion strains, locus YNR049C, strain mso1, hits give low values 0.99 | S. cerevisiae deletion strains, locus YNR052C, strain pop2, hits give low values 1 | S. cerevisiae deletion strains, locus YOL006C, strain TOP1, hits give low values 1.02 | S. cerevisiae deletion strains, locus YOL012C, strain htz1 0.844 | S. cerevisiae deletion strains, locus YOL147C, strain pex11, hits give low values 1.01 | S. cerevisiae deletion strains, locus YOR001W, strain rrp6, hits give low values 0.974 | S. cerevisiae deletion strains, locus YOR061W, strain CKA2, hits give low values 1 | S. cerevisiae deletion strains, locus YOR069W, strain VPS5, hits give low values 0.999 | S. cerevisiae deletion strains, locus YOR070C, strain gyp1, hits give low values 0.991 | S. cerevisiae deletion strains, locus YOR080W, strain dia2, hits give low values 0.981 | S. cerevisiae deletion strains, locus YOR083W, strain WHI5, hits give low values 0.989 | S. cerevisiae deletion strains, locus YOR106W, strain vam3, hits give low values 1.01 | S. cerevisiae deletion strains, locus YOR136W, strain idh2, hits give low values 1.02 | S. cerevisiae deletion strains, locus YOR144C, strain elg1, hits give low values 1.01 | S. cerevisiae deletion strains, locus YOR184W, strain ser1, hits give low values 1.02 | S. cerevisiae deletion strains, locus YOR231W, strain MKK1, hits give low values 1.03 | S. cerevisiae deletion strains, locus YOR265W, strain rbl2, hits give low values 1 | S. cerevisiae deletion strains, locus YOR270C, strain vph1, hits give low values 0.981 | S. cerevisiae deletion strains, locus YOR290C, strain snf2, hits give low values 0.999 | S. cerevisiae deletion strains, locus YOR316C, strain cot1, hits give low values 1.01 | S. cerevisiae deletion strains, locus YPL051W, strain arl3, hits give low values 0.993 | S. cerevisiae deletion strains, locus YPL055C, strain LGE1, hits give low values 0.992 | S. cerevisiae deletion strains, locus YPL078C, strain atp4, hits give low values 0.997 | S. cerevisiae deletion strains, locus YPL106C, strain sse1, hits give low values 0.98 | S. cerevisiae deletion strains, locus YPL240C, strain hsp82, hits give low values 1 | S. cerevisiae deletion strains, locus YPL241C, strain CIN2, hits give low values 0.999 | S. cerevisiae deletion strains, locus YPL256C, strain CLN2, hits give low values 1.01 | S. cerevisiae deletion strains, locus YPR119W, strain clb2, hits give low values 1.02 | S. cerevisiae deletion strains, locus YPR141C, strain kar3, hits give low values 1.01 | S. cerevisiae deletion strains, locus YPR163C, strain tif3, hits give low values 1.02 | S. cerevisiae deletion strains, locus YPR167C, strain met16, hits give low values 1.01 | S. cerevisiae deletion strains, strain wtn01, hits give low values 1.01 | S. cerevisiae strains, strain wild type, hits give low values 0.992
